# High-throughput results from PubChem.
# Hits are enriched below; roughly 4.2% of the tested compounds scored in any of these assays.
# D1 antagonist = blocks dopamine activation of the human D1 receptor; P21728; HEK293 TREx D1 cells, calcium flux, dopamine EC80; hits give low values; activity change, negative = inhibition, % at 10 µM; 360,000 tested, 3.2% active; in the data active means activity change below about -30%; further: on the % scale 0 is the no-effect control and ±100 the full control effect
# Target sequence (P21728 whole entry, looked up): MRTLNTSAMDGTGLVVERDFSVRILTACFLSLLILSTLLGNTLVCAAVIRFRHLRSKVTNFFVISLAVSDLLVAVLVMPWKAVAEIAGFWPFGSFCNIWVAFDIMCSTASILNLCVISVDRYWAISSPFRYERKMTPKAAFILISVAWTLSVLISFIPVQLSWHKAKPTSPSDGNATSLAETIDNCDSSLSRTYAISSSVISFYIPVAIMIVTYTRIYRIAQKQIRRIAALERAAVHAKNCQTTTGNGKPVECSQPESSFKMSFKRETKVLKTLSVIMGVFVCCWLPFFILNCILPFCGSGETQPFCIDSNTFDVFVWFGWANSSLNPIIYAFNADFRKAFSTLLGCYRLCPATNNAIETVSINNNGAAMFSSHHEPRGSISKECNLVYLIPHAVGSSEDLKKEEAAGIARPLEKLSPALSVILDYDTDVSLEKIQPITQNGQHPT
#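 Inducible Hek293 Trex D1 cells (tetracycline, overnight, 30 C). Calcium dye 30–90 min RT. Antagonist mode: EC80 dopamine added after 180 s compound read.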
# D1 agonist = activates the human D1 dopamine receptor | HEK293 T-REx D1 cells, calcium flux, agonist mode | activation, % at 2 µM | 360,000 tested, 1% active; in the data active means activation above about 30%; further: 0% is about no effect
#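 Agonism was scored from calcium flux recorded over 180 s (1 read/s) after pintool compound addition, following a 10-cycle baseline. Cells were inducible force-coupled HEK293 TREx D1, plated overnight at 30 C and loaded with no-wash calcium dye.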
# TRPV1 ag = human TRPV1 agonism; 320,000 tested, 0.19% active; activation, % at 8.33 µM; TRPV1-expressing cells, Fluo-8 calcium influx, agonist mode; in the data active means activation above about 80%; inconclusive means between about 30% and that limit; further: 0% is about no effect
#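 Fluo-8 calcium influx in TRPV1-expressing cells, kinetic read (ex 480/em 520 nm). Compound added and read 3 min for agonist activity, followed by capsaicin at EC20 final and 2 min further read for enhancement.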
# TRPV1 PAM = enhances activation of the human vanilloid receptor TRPV1 | potentiation, % at 8.33 µM | 320,000 tested, 0.02% active | Q8NER1 | TRPV1-expressing cells, Fluo-8 calcium influx, capsaicin EC20 potentiation; in the data active means potentiation above about 80%; inconclusive means between about 30% and that limit; further: 0% is about no effect
#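 TRPV1-expressing cells were cultured overnight at 35.5C and loaded with Fluo-8 calcium dye for 40 to 90 min at room temperature. After a 10 s baseline, compound was added and calcium influx was read kinetically for 3 min (ex 480/em 520 nm).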
# D1 PAM = enhances dopamine response at the human D1 receptor; AID 504651; 360,000 tested, 0.036% active; P21728; potentiation, % at 10 µM; HEK293 TREx D1 cells, calcium flux, dopamine EC20 potentiation; in the data active means potentiation above about 30%; further: 0% is about no effect
# * = called active by the depositor; ? = inconclusive; . = no result shown.
SMILES,D1 antagonist,D1 agonist,TRPV1 ag,TRPV1 PAM,D1 PAM
CCn1cc(C(=O)NCCc2ccccc2)c(=O)c2cc(S(=O)(=O)N3CCCC3)ccc21,0,0,96*,0,-5
NS(=O)(=O)c1ccc(Sc2ccccn2)c([N+](=O)[O-])c1,-33*,2,-4,-5,-4
Cc1ccc(Nc2nc(N)nc(COC(=O)C3=COCCO3)n2)cc1,4,0,2,0,-3
CCN(CC)S(=O)(=O)c1ccc(C(=O)NC2CC(=O)N(c3ccc(OC)c(OC)c3)C2)cc1 (stereo not given),.,6,.,.,0
O=[N+]([O-])c1ccc(N/N=C2/CCCCC2c2ccccn2)cc1 (stereo not given),-59*,2,-2,5,9
O=C(NNc1ccc([N+](=O)[O-])cc1)c1ccccc1F,-9,4,-2,1,-6
O=C(CSc1nccc(-c2cccs2)n1)Nc1cccc(Cl)c1,-6,6,12,-7,-2
CCC(CC)C(=O)Nc1cccc(-c2cn3cccnc3n2)c1,-34*,3,.,.,4
O=S1(=O)[C@H]2C[C@@H]3C=C[C@@]2(CN1Cc1cccc(Cl)c1)O3,1,4,4,-12,-6
Cc1cccc(N2CCN(C(=O)c3noc4c3CCCCC4)CC2)c1C,1,5,.,.,-1
Cc1nc2scc(C)n2c(=O)c1S(=O)(=O)Nc1cccc(O)c1,-48*,4,.,.,-5
CCOC(=O)C1C(c2cccc(Cl)c2Cl)NC(=O)NC1(O)C(F)(F)F (stereo not given),-59*,-3,9,-9,-4
COc1ccc(Nc2nc(-c3c[nH]c4ccccc34)cs2)cc1,-39*,3,2,-1,-1
CCN(c1ccccc1)S(=O)(=O)c1c(-c2ccc(C)cc2)csc1C(=O)OC,32,5,7,-13,11
Cc1ccc(Cl)cc1NC(=O)C1CCCN(S(=O)(=O)c2c(C)noc2/C=C/N(C)C)C1 (stereo not given),-17,-1,.,.,-2
Cc1cccc(CNC(=O)CCCN2C(=O)COc3ccc(C)cc32)c1,-4,7,.,.,-3
Cc1ccc(CNC(=O)c2ccc(-c3nc(CS(=O)(=O)c4ccc(C)cc4)c(C)o3)cc2)cc1,-1,0,.,.,-1
CCOC(=O)c1nn(-c2ccc(OC)cc2)c(=O)c2c(NC(=O)Cc3ccccc3)scc12,2,4,.,.,16
Cc1nc2cc(-c3ccccc3)nn2c(C)c1CCC(=O)NCc1ccco1,-32*,4,0,5,.
COc1ccc(CNC(=O)CC(c2ccc(OC)cc2)N2Cc3ccccc3C2=O)cc1 (stereo not given),4,1,.,.,0
CCn1c(=O)n(-c2ccc(C)c(F)c2)c(=O)c2sc3ccccc3c21,-1,1,.,.,-2
COc1cc2c(c(OCC(=O)NC(C)C)c1)C(=O)O[C@@H](C)CCCC(=O)CCCCC2,-33*,0,?,-3,-7
COc1ccccc1NC(=O)C1CCN(S(=O)(=O)c2ccc3[nH]c4c(c3c2)CCCCC4)CC1,14,3,.,.,-3
Nc1nonc1-n1nnc(C(=O)N/N=C/c2ccc3c(c2)OCO3)c1-c1ccccc1,16,26,-1,7,-5
O=C(COc1ccc2c(-c3ccccc3)cc(=O)oc2c1)NCc1ccccn1,-9,4,1,7,1
SMILES,D1 antagonist,D1 agonist,TRPV1 ag,TRPV1 PAM,D1 PAM
O=C(COc1ccccc1)NC(=S)Nc1cccc2cc(O)ccc12,19,35*,5,1,-2
Cc1cccc(C)c1NC(=O)C(NC=O)c1ccccc1Cl (stereo not given),-83*,1,-1,0,2
COc1ccc(CC(=O)NC2CC(=O)N(c3ccc(C)c(C)c3)C2)cc1OC (stereo not given),.,0,.,.,-2
CC(=O)N1CCCc2cc(S(=O)(=O)N(C)CC(=O)Nc3ccc(Cl)cc3C)ccc21,-18,7,.,.,-4
Cc1csc(NC(=O)CSc2ncnc3c2cnn3-c2ccccc2Cl)n1,-31*,7,2,23,-13
Cc1ccc(NC(=O)CN2C(=O)COc3ccc(S(=O)(=O)N4CCCC4)cc32)c(C)c1,-47*,2,2,18,-10
Cc1ccc(Cn2cccc2C2=NC(C)CO2)cc1 (stereo not given),-2,1,13,-13,-4
O=C1c2ccccc2-c2cccc(NS(=O)(=O)c3ccc(C(F)(F)F)cc3)c21,3,55*,7,14,0
CN(C)CCCN1C(=O)c2cccc3c(Br)ccc(c23)C1=O,26,8,2,?,3
COc1ccc(C(=O)Nc2ccc(N3CCN(C)CC3)cc2)cc1,3,3,3,4,-3
COCCCn1c(=O)/c(=C\c2ccc(OC(F)F)c(OC)c2)s/c1=C(/C#N)C(N)=O,-44*,2,-1,2,-7
CCC1CCCCN1C(=O)c1c[nH]c2ccc(S(=O)(=O)Nc3cccc(OC)c3)cc2c1=O (stereo not given),-7,0,.,.,-3
CCOc1ccc(N(C(=O)c2ccc3c(c2)OCO3)C2C=CS(=O)(=O)C2)cc1 (stereo not given),15,4,1,-3,-1
O=C(CSc1ccc2nc(-c3ccccc3)cn2n1)Nc1ccccc1C(F)(F)F,-71*,0,.,.,-3
CC1CCCN(c2ncnc3c2cnn3-c2ccc(F)cc2)C1 (stereo not given),-5,3,.,.,-2
O=C(CSc1nccc(-c2cccs2)n1)Nc1ccc(F)c(Cl)c1,-39*,2,3,14,-7
COc1ccc(NC(=O)c2ccc(NC(=O)CSc3nc(N)cc(=O)[nH]3)cc2)cc1,-45*,2,-2,24,-2
CC(C)[C@H](NC(=O)c1ccc(Cl)c([N+](=O)[O-])c1)C(=O)NCc1ccc(Cl)cc1Cl,-39*,5,-3,-7,-4
Cc1ccc(-c2nc(C)c(CCNC(=O)c3cccs3)s2)cc1,-25,-1,.,.,-6
O=C(Nc1ccc(Cl)c(S(=O)(=O)N2CCCCC2)c1)c1ccncc1,-11,8,?,-28,-3
COc1cc(/C=C2\SC(=Nc3ccc(O)cc3)NC2=O)cc(OC)c1OC,3,1,4,?,0
CN1CCN(c2ccc(S(=O)(=O)N3CCCCC3)cc2NC(=O)CCc2ccccc2)CC1,1,33*,11,-16,.
Cc1c(C(=O)N2CCN(CCc3ccccc3)CC2)oc2ccccc12,-32*,2,19,-1,-3
Cc1ccc(NC(=O)Cn2sc3nc(C)cc(C)c3c2=O)c(Cl)c1,-8,9,15,-14,-5
COc1ccc(NS(=O)(=O)c2cccc(C(=O)OCC(=O)N3CCN(c4ccc(OC)cc4)CC3)c2)cc1,-69*,7,-1,?,4
COc1ccc(OCC(=O)NNC(=O)c2cc3ccccc3o2)cc1,-31*,0,0,-3,-7
